# Source: the supplement of paper PMC11732987, “Enantioselective OTUD7B fragment discovery through chemoproteomics screening and high-throughput optimisation” (Communications Chemistry, 2025)
# Values without a mark were called inactive.
# Legend:
# Experiment in all cases: log2 ratio of Biotin-Ahx-Ub-VS probe labelling (fragment/DMSO); higher = less target engagement (more negative = stronger competition), active = hit call of the paper (q ≤ 0.05, log2 ratio ≤ -1)
# Details in all cases: compound concentration: 200 uM; treatment time: 3 h
# [1] = compound: CC(C)CN(C1CC1)C(=O)CCl
# How it was run: (§1)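 Fragment (200 µM) or vehicle was incubated for 3 h with triplicate HEK293T lysate samples of 495 µg, which were then treated with Biotin-Ahx-Ub-VS at 0.5 µM final for 1 h. Labelled DUBs were enriched on NeutrAvidin, digested with LysC and trypsin, and analysed by diaPASEF LC-MS/MS. Values are average log2 fragment/vehicle ratios from an unpaired t-test on global-median-normalised Spectronaut label-free quantities, using proteins with ≥2 unique peptides.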
# [2] = compound: CC(NC(=O)CCl)c1cccs1
# How it was run: as §1
# [3] = compound: CC1CCCCC1NC(=O)CCl
# How it was run: as §1
# [4] = compound: CC1CCCCN1C(=O)CCl
# How it was run: as §1
# [5] = compound: CC1CN(CC(C)O1)C(=O)CCl
# How it was run: as §1
# [6] = compound: CN(C1CCCCC1)C(=O)CCl
# How it was run: as §1
# [7] = compound: Cc1cc(NC(=O)CCl)no1
# How it was run: as §1
# [8] = compound: Cc1cccc(NC(=O)CCl)c1
# How it was run: as §1
# [9] = compound: Cc1nc(NC(=O)CCl)sc1C
# How it was run: as §1
# [10] = compound: Cc1nnc(NC(=O)CCl)s1
# How it was run: as §1
# [11] = compound: Cl.Cc1ncsc1CNC(=O)CCl
# How it was run: as §1
# [12] = compound: ClCC(=O)N1CCCCCCC1
# How it was run: as §1
# [13] = compound: ClCC(=O)NC1(CCCC1)C#N
# How it was run: as §1
# [14] = compound: ClCC(=O)NCC1CCC1
# How it was run: as §1
# [15] = compound: ClCC(=O)NCC1CCCO1
# How it was run: as §1
# [16] = compound: ClCC(=O)NCc1ccco1
# How it was run: as §1
# [17] = compound: ClCC(=O)Nc1cccc(Cl)c1
# How it was run: as §1
# [18] = compound: ClCC(=O)NC(C1CC1)C1CC1
# How it was run: as §1
# Sequence of UniProt Q8TE49 (Q8TE49 whole entry): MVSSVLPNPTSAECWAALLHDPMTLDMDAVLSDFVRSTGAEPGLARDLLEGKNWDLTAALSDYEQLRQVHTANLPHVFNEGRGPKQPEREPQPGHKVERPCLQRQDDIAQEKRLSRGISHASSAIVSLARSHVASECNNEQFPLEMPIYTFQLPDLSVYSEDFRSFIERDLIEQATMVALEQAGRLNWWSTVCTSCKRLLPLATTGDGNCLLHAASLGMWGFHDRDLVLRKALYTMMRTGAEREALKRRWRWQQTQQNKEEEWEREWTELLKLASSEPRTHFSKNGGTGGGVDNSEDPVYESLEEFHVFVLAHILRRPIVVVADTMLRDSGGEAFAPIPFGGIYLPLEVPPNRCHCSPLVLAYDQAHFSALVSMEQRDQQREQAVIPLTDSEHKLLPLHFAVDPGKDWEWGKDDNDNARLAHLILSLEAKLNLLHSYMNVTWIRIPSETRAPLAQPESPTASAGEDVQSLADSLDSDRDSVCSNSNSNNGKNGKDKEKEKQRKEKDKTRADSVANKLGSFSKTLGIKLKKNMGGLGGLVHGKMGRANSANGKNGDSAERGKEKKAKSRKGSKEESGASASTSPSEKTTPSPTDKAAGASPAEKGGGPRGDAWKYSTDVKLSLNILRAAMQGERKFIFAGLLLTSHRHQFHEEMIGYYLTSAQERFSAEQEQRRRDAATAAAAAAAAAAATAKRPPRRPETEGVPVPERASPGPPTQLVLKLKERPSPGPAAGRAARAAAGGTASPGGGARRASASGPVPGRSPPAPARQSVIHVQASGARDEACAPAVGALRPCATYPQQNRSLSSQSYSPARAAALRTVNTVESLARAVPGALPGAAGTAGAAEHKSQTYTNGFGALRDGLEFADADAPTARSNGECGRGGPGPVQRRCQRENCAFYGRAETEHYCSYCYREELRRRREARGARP
# Sequence of UniProt Q9Y5T5 (Q9Y5T5 whole entry, looked up): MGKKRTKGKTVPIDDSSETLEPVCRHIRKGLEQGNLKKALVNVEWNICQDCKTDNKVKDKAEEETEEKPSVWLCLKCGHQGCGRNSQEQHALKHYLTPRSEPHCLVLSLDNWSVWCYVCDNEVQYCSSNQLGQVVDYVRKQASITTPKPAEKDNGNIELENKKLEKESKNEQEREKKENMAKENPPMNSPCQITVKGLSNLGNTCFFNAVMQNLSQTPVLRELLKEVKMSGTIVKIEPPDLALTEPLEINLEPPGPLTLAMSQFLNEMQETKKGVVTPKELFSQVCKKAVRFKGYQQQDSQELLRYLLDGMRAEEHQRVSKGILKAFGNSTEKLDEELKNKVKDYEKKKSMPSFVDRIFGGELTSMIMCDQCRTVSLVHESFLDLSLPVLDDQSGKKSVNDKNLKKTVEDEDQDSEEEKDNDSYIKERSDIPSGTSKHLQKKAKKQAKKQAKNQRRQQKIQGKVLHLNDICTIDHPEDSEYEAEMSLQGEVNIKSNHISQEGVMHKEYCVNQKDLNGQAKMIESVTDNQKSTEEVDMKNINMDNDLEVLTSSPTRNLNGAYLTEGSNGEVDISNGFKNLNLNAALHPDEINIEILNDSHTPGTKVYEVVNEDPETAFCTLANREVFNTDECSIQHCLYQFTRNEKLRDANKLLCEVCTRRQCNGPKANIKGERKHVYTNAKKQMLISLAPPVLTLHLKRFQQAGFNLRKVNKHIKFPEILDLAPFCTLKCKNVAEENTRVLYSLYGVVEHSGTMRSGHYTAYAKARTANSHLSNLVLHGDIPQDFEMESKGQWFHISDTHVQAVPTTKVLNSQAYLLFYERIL
# Sequence of UniProt Q9UPT9 (Q9UPT9 whole entry): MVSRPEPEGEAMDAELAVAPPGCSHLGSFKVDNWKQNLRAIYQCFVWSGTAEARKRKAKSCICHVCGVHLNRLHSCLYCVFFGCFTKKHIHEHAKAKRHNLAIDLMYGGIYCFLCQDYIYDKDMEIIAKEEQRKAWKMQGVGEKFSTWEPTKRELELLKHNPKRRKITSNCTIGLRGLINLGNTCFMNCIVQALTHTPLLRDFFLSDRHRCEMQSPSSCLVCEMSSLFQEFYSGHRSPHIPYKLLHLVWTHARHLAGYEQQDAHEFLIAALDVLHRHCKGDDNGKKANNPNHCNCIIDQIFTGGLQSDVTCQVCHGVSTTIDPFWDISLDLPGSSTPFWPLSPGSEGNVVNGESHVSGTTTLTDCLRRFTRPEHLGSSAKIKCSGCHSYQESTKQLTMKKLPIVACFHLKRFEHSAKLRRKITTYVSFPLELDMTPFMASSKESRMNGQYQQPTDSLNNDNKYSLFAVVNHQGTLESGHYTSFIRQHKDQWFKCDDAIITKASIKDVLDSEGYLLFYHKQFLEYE
# Sequence of UniProt Q6GQQ9 (Q6GQQ9 whole entry): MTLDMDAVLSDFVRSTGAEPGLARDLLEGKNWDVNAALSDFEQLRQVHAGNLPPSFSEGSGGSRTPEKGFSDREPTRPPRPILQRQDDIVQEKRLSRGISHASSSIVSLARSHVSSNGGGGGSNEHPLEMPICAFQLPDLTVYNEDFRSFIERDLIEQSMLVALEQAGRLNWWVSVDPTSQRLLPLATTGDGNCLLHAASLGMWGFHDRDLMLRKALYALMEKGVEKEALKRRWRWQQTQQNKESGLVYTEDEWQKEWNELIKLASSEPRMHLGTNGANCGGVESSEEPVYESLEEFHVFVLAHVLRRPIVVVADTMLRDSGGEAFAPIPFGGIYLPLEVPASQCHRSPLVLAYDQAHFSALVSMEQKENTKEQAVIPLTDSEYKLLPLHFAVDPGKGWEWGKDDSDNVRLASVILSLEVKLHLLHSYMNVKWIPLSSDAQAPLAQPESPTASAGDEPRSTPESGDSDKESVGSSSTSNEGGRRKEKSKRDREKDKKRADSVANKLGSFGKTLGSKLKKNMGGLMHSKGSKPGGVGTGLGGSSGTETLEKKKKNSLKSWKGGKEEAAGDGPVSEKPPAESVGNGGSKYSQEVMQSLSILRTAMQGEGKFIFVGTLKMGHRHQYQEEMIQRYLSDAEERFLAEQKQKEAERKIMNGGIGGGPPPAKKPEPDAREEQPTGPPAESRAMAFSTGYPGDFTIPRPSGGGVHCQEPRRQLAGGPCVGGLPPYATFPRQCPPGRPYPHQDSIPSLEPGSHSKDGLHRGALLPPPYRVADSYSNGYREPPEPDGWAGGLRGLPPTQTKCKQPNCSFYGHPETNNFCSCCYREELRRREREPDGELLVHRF
# Sequence of UniProt Q70EL1 (Q70EL1 whole entry): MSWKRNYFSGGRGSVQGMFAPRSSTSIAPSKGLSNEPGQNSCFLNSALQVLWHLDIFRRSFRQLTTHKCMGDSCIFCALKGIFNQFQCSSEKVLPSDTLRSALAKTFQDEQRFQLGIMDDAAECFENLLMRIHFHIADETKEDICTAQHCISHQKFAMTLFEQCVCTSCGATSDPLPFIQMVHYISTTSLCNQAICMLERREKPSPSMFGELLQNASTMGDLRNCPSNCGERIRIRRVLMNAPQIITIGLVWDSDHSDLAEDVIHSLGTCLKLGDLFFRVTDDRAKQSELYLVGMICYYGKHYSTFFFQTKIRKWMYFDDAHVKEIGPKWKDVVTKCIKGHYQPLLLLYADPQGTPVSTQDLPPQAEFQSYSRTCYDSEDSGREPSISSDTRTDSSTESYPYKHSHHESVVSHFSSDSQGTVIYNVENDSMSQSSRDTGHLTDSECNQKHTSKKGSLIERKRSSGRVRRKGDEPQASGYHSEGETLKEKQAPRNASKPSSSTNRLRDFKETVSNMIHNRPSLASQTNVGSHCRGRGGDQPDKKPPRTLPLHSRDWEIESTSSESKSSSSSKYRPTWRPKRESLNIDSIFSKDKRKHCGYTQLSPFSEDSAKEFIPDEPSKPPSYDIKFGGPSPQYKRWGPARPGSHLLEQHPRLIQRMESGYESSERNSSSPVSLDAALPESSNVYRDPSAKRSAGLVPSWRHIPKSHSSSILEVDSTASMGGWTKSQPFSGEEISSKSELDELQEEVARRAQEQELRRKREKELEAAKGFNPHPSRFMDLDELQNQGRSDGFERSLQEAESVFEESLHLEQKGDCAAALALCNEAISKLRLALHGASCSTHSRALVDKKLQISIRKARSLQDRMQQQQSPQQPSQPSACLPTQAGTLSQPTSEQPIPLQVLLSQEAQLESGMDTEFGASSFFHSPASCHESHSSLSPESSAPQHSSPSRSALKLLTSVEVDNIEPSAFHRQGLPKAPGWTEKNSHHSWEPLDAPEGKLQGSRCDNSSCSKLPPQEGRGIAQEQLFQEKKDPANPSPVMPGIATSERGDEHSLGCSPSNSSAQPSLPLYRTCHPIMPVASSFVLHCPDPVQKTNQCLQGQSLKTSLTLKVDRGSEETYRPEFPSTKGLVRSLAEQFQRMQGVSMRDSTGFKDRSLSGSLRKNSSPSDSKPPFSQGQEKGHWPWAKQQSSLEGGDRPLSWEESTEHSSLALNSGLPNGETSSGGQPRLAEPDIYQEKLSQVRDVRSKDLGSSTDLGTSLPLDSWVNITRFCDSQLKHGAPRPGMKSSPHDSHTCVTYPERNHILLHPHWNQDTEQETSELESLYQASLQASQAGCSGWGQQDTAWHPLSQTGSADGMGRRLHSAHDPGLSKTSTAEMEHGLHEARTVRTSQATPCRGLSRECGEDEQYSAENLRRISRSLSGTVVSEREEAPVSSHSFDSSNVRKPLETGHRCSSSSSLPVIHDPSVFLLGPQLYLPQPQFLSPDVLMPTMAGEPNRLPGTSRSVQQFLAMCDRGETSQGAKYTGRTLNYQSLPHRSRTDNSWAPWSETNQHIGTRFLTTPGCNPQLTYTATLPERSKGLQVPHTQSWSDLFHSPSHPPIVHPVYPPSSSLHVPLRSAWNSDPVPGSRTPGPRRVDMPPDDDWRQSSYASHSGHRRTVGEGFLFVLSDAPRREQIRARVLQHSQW
# Sequence of UniProt P09936 (P09936 whole entry, looked up): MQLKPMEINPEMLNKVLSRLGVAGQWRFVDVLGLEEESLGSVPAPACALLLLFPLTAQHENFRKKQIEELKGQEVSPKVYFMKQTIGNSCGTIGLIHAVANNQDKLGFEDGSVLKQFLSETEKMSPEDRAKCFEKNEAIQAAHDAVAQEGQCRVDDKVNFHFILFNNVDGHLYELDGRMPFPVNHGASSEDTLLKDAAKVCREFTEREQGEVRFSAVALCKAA
Target,log2 ratio of Biotin-Ahx-Ub-VS probe labelling [1],log2 ratio of Biotin-Ahx-Ub-VS probe labelling [2],log2 ratio of Biotin-Ahx-Ub-VS probe labelling [3],log2 ratio of Biotin-Ahx-Ub-VS probe labelling [4],log2 ratio of Biotin-Ahx-Ub-VS probe labelling [5],log2 ratio of Biotin-Ahx-Ub-VS probe labelling [6],log2 ratio of Biotin-Ahx-Ub-VS probe labelling [7],log2 ratio of Biotin-Ahx-Ub-VS probe labelling [8],log2 ratio of Biotin-Ahx-Ub-VS probe labelling [9],log2 ratio of Biotin-Ahx-Ub-VS probe labelling [10],log2 ratio of Biotin-Ahx-Ub-VS probe labelling [11],log2 ratio of Biotin-Ahx-Ub-VS probe labelling [12],log2 ratio of Biotin-Ahx-Ub-VS probe labelling [13],log2 ratio of Biotin-Ahx-Ub-VS probe labelling [14],log2 ratio of Biotin-Ahx-Ub-VS probe labelling [15],log2 ratio of Biotin-Ahx-Ub-VS probe labelling [16],log2 ratio of Biotin-Ahx-Ub-VS probe labelling [17],log2 ratio of Biotin-Ahx-Ub-VS probe labelling [18]
UniProt Q8TE49,-0.309,-0.893,-1.99 (active),-0.301,-0.547,-0.46,-0.679,-0.769,-0.452,-0.537,-0.377,-0.312,-1.15 (active),-0.802,-0.46,-0.215,-1.29 (active),–
OTUD7B (UniProt Q6GQQ9),0.0222,-1.59 (active),-1.86 (active),-0.521,-0.504,-0.33,-1.28 (active),-0.708,-0.151,-0.187,-0.43,-0.18,-1.84 (active),-1.31 (active),-0.129,-0.96,-1.56 (active),–
USP16 (UniProt Q9Y5T5),-0.505,-0.513,0.199,-0.203,-0.306,-0.171,-0.735,-0.611,-0.0917,-0.476,0.128,-0.675,-0.0851,-0.131,-0.506,-0.128,-0.24,–
USP34 (UniProt Q70CQ2),-0.0417,-0.172,-0.119,-0.00177,-0.247,-0.0987,-0.256,-0.0637,-0.0566,-0.451,-0.0758,-0.0409,-0.0189,0.000583,0.219,-0.146,-0.774,–
USP54 (UniProt Q70EL1),0.0698,0.582,0.646,0.245,0.658,0.179,0.204,0.439,0.226,0.528,0.34,-0.205,0.194,0.336,0.0874,0.439,0.681,–
USP9X (UniProt Q93008),-0.0684,-0.269,-0.142,-0.264,-0.347,-0.336,-0.0452,-0.0218,-0.239,-0.36,-0.111,0.0487,-0.264,-0.191,-0.0136,-0.446,-0.734,–
USP22 (UniProt Q9UPT9),0.0555,0.184,-0.0563,0.000369,0.0274,0.0658,-0.433,-0.357,-0.117,0.0632,0.00275,-0.145,0.0376,0.219,-0.0487,0.0686,-0.655,-0.16
PRPF8 (UniProt Q6P2Q9),0.0577,-0.0808,-0.0383,-0.109,-0.0419,-0.249,0.147,0.15,0.137,0.0499,-0.0129,0.139,-0.152,-0.103,0.164,-0.228,0.0652,0.0738
UCHL1 (UniProt P09936),-1.13 (active),-1.4 (active),-1.18 (active),-1.34 (active),-1.75 (active),-1.52 (active),-1.21 (active),-1.8 (active),-1.21 (active),-1.48 (active),-0.693,-1.43 (active),-2.07 (active),-1.66 (active),-1.22 (active),-1.39 (active),-2.02 (active),–
